nsP2pro primary = Primary qHTS for inhibitors of NSP2Pro chikungunya virus (CHIKV); Potency, µM (doses to about 24.9 µM), actives largely listed as inhibitors; FRET peptide cleavage, nsP2pro, fluorescence 1 h; 31,000 tested, 1.1% active; also: nearly all actives have a fitted effect of over 60% in size
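Enzyme 150 nM, substrate 2.5 uM (both final); Tris-HCl 10 mM pH 8.0 + 0.01% Tween 20; cpd up to 25 uM, 7 pts; 15 min preinc., 1 h RT; fluorescence ex 525/em 598.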
nsP2 cell sec = Secondary cell base assay for inhibitors of NSP2Pro Chikungunya virus (CHIKV). Potency, µM (series often up to 51.1 µM), most hits filed as inhibitors. 450 tested, 10% active. shares compounds with nsP2pro primary. cell-based CHIKV nsP2 protease reporter assay. AID 1964100, 2024; also: nearly all actives have a fitted effect of over 70% in size
Target sequence (Q8JUX6 220-798 limits assumed): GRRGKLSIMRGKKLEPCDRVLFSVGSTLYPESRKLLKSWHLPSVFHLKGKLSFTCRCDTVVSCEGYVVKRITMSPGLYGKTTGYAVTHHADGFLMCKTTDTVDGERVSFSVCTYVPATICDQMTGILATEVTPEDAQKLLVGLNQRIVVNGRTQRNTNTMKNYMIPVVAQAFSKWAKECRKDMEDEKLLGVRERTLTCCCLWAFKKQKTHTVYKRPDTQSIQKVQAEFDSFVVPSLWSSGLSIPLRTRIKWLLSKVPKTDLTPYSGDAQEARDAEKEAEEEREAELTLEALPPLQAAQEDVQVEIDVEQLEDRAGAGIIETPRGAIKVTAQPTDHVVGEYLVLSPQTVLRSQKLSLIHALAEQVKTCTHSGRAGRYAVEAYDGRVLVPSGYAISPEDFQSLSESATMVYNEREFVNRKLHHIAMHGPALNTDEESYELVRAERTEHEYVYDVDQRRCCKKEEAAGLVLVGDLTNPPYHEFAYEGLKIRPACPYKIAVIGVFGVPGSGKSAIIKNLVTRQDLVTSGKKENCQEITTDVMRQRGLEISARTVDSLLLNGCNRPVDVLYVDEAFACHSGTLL
CHIKV NSP2 FL = Selectivity profile for inhibitors of NSP2Pro chikungunya virus (CHIKV): Full length NSP2 enzyme counterscreen (CHIKV-NSP2). Potency, µM (doses to about 50.7 µM), actives largely listed as inhibitors. Full-length CHIKV NSP2 protease enzymatic counterscreen. 410 tested, 39% active. shares compounds with nsP2pro primary. AID 1964101, 2024; also: nearly all actives have a fitted effect of over 65% in size
Furin counter = Selectivity profile for inhibitors of NSP2Pro chikungunya virus (CHIKV): Human furin counterscreen; shares compounds with nsP2pro primary; Recombinant human furin enzymatic counterscreen, fluorogenic substrate; Potency, µM (top dose mostly 50.6 µM), hits mostly inhibitors; 410 tested, 6% active
NS23 peptide cs = Selectivity profile for inhibitors of NSP2Pro chikungunya virus (CHIKV): Endogenous NS2/3 peptide Counterscreen; shares compounds with nsP2pro primary; Purified CHIKV nsP2 protease, endogenous NS2/3 peptide cleavage; Potency, µM (highest dose often 51 µM), usual class: inhibitors; 410 tested, 34% active; also: nearly all actives have a fitted effect of over 55% in size
Papain cs = Selectivity profile for inhibitors of NSP2Pro chikungunya virus (CHIKV): Papain Counterscreen; shares compounds with nsP2pro primary; purified papain protease activity, enzymatic inhibition; Potency, µM (titrated, usually from 51 µM), usual class: inhibitors; 410 tested, 5% active; AID 1964104, 2024
nsP2pro conf qHTS = Confirmatory qHTS for inhibitors of NSP2Pro chikungunya virus (CHIKV); shares compounds with nsP2pro primary; CHIKV nsP2 protease enzymatic activity, qHTS; Potency, µM (highest dose often 25.5 µM), usual class: inhibitors; 410 tested, 43% active; AID 1964105, 2024; also: nearly all actives have a fitted effect of over 75% in size
HCV NS3 counter = Selectivity profile for inhibitors of NSP2Pro chikungunya virus (CHIKV): NS34A-HCV Counterscreen. shares compounds with nsP2pro primary. HCV NS3/4A protease biochemical counterscreen. Potency, µM (doses to about 50.9 µM), usual class: inhibitors. 410 tested, 20% active. AID 1964106, 2024; also: nearly all actives have a fitted effect of over 55% in size
Of the large screens only hits and unclear results are named; the others gave an inactive call (follow-up assays come after a bar, where shown). The sample as a whole holds a higher share of hits than the screen did. Calls follow the shape of the full dose curve.

O=[S+]([O-])(Nc1ccc(-c2nc3ccccc3[nH]2)cc1)c1ccc2c(c1)CCO2	none
COc1cc(C(=O)O)cc(OC)c1O	nsP2pro primary inconclusive | nsP2 cell sec inactive | CHIKV NSP2 FL inconclusive | Furin counter inactive | NS23 peptide cs inactive | Papain cs inactive | nsP2pro conf qHTS inactive | HCV NS3 counter inactive
Clc1ccccc1CSc1nnc(C2CCNCC2)o1	none
O=C(c1ccc(C2CCCNC2)cc1)N1CCC(Oc2cccc(F)c2)CC1 (stereo not drawn)	none
O=C1C2CC=CCC2C(=O)N1SC(Cl)(Cl)Cl (stereo not drawn)	nsP2pro primary 1.8µM | nsP2 cell sec inconclusive | CHIKV NSP2 FL 2.9µM | Furin counter inactive | NS23 peptide cs 5.8µM | Papain cs inactive | nsP2pro conf qHTS 0.9µM | HCV NS3 counter inconclusive
O=C(Nc1ccc(S(=O)(=O)Nc2nccs2)cc1)c1ccc2ccccc2c1	none
O=S1(=O)CCN(CN2CCS(=O)(=O)NC2)CN1	none
O=S(=O)(Cc1ccccc1)N1CCC(n2cnnc2C2CC2)CC1	none
COc1ccc(C(=O)n2nc(-c3ccco3)nc2NCc2cccs2)cc1OC	nsP2pro primary 13µM
Cc1ccnc(NC(=S)N2CCN(c3ccc(C(F)(F)F)cc3[N+](=O)[O-])CC2)c1	none
COCC1CN(Cc2ccc(OC)cc2)CC12CCNCC2 (stereo not drawn)	none
Cc1ccc(C(=O)OCc2ccc([C@@H](CN)C(=O)Nc3ccc4cnccc4c3)cc2)c(C)c1	none
CC(C)c1cccc(-n2cnc3cc(C(=O)N4CCCCC4)ccc32)c1	none
Fc1ccc2nc(CCC#Cc3ccccn3)cn2c1	nsP2pro primary inconclusive | nsP2 cell sec inactive | CHIKV NSP2 FL inactive | Furin counter inactive | NS23 peptide cs inactive | Papain cs inactive | nsP2pro conf qHTS inactive | HCV NS3 counter inactive
CN(CC(O)CO)C(=O)c1c(I)c(NC(=O)C(CO)CO)c(I)c(C(=O)N(C)CC(O)CO)c1I (stereo not drawn)	none
CC1(C)CCC[C@@]2(C)[C@H]1[C@H](O)C=C1COC(=O)[C@@]12O	none
CC(C)(C)N(C[C@@H](O)[C@H](Cc1ccccc1)NC(=O)O[C@H]1CO[C@H]2OCC[C@H]21)[S+](=O)([O-])c1ccc(N)cc1	none
O[C@@H]1CO[C@H]2[C@@H]1OC[C@@H]2n1nnnc1SCc1ccco1	nsP2pro primary 11µM
CNC(=O)c1cc(C2CC2)nc2onc(C3CCCN3C(=O)Cc3ccccn3)c12 (stereo not drawn)	none
C/C=C(\C)C(=O)O	none
COCC1CN(Cc2ccc(Br)s2)CC12CCNCC2 (stereo not drawn)	nsP2pro primary inconclusive | nsP2 cell sec inconclusive | CHIKV NSP2 FL inconclusive | Furin counter inactive | NS23 peptide cs inconclusive | Papain cs inactive | nsP2pro conf qHTS inconclusive | HCV NS3 counter inconclusive
CN(Cc1ccc(-c2ccccc2)cc1)c1nc(-c2ccccc2C(F)(F)F)nc2ccccc12	none
CC(=O)NCCC(=O)N1CCC2(CC1)CC(NC(C)=O)c1ccccc12 (stereo not drawn)	none
